# In PubChem BioAssay (Tox21):
# Inconclusive results are not listed. Values without a mark were called inactive. Active and inactive are the calls of the source. The call rests on the fitted dose curve; in most records, active means well fitted cell-killing curve with a large enough effect in the repeat runs; inconclusive means weak or mixed curves, or effect the other way; inactive means no such curve, though single readings can be large or run the other way.
# Assay: Caspase-3/7 induction in CHO-K1 cells by small molecules, qHTS cell viability counter screen (AID 1346979); further: nearly all actives have a fitted effect of over 35% in size
# Conditions: CellTiter-Fluor fluorescence, 17 h; series mostly up to 92.4 µM; activity change, negative = cytotoxicity: at the top concentration
# Text: National Center for Advancing Translational Sciences [NCATS]
# NIH Chemical Genomics Center [NCGC]
# U.S. Environmental Protection Agency [EPA]
# National Institutes of Environmental Health Sciences [NIEHS]
# National Toxicology Program [NTP]
# U.S. Food and Drug Administration [FDA]
# Apoptosis is a process of programmed cell death and plays a central role in the development of multicellular organisms. It is a highly regulated process and induces cell death by activating caspases, which are the members of cysteine aspartic acid-specific protease (caspase) family. Caspases involved in apoptosis are classified by their mechanism of action as initiator caspases (caspase-2, -8, -9 and -10) and executioner caspases (caspase-3, -6, and -7). Inhibition of apoptosis results in number of cancers, autoimmune diseases, inflammatory diseases and viral infection. To identify small molecule compounds that induce apoptosis, a homogeneous, luminescent Caspase-Glo 3/7 assay was used. Wild type CHO-K1 cells were used to screen Tox21 libraries for identifying caspase-3/7 activity inducers. Also cytotoxicity of the compounds was tested in parallel by measuring the cell viability using CellTiter-Fluor assay system in the same wells.
# Tox21 Assay Protocol Summary:
# CHO-K1 cells were dispensed at 1,500 per well in 5uL of culture medium into white solid bottom 1536-well plates (Corning Life Sciences, Corning, NY) using a Multidrop Combi (Thermo Scientific, Waltham, MA) dispenser. The assay plates were incubated at 37 C and 5% CO2 for 5hr, and then 23nL of compounds dissolved in DMSO and positive control were transferred using a Pintool station (Wako, San Diego, CA). The assay plates were incubated at 37C and 5% CO2 for 17hr. For cytotoxicity read, after 16hr incubation at 37C, 1uL CellTiter-Fluor reagent (Promega Corporation, Madison, WI) was added to each well of the assay plates using Flying Reagent Dispenser (FRD, Aurora Discovery, San Diego, CA). After 1hr incubation at 37C and 5% CO2, the fluorescence signal was quantified using a ViewLux plate reader (PerkinElmer, Shelton, CT).
# On the % scale 0 is the no-effect control and ±100 the full control effect; potency means the concentration at half of the fitted maximal effect.
Structure (SMILES),"activity change, negative = cytotoxicity",Potency
CCOC(=O)C(F)(F)F,3.9%,
Cc1[nH]c(C)c(Cl)c(=O)c1Cl,1.93% [at 19 µM],
CCCCc1ncc(/C=C(\Cc2cccs2)C(=O)O)n1Cc1ccc(C(=O)O)cc1,7.98% [at 42.5 µM],
CC(=O)[O][Al][O]C(C)=O,4.92%,
CN(C)c1ccc(CCO)cc1,0.289%,
CCc1c(C(=O)NN2CCCCC2)nn(-c2ccc(Cl)cc2Cl)c1-c1ccc(Br)cc1,,27.3 µM (active)
CCCCC(CC)CN1C(=O)C2C3C=CC(C3)C2C1=O (stereo not given),-7.58%,
COC(C)(C)CCO,12.3%,
CC1CCC(=O)C1=O (stereo not given),-0.71%,
NCC(=O)O,7.68% [at 19 µM],
CCCCOC(=O)CCCCCCCC(=O)OCCCC,7.82%,
C#C[C@]1(O)CC[C@H]2[C@@H]3CCc4cc(OC5CCCC5)ccc4[C@H]3CC[C@@]21C,,29.8 µM (active)
CCC(C)O (stereo not given),0.949%,
O=S(c1cc(Cl)cc(Cl)c1O)c1cc(Cl)cc(Cl)c1O,6.11% [at 42.5 µM],
Cc1oc(-c2ccccc2)nc1CCOc1cccc2c1ccn2CCC(=O)O,,34.4 µM (active)
Brc1c2ccccc2cc2ccccc12,0.821%,
CCO[C@H](Cc1ccc(OCCc2ccc(OS(C)(=O)=O)cc2)cc1)C(=O)O,9.56% [at 42.5 µM],
O=CC1CC=CCC1 (stereo not given),-0.555%,
O=C(O)c1ccco1,3.42%,
C=C(C)C(=O)OCCOCC,2.86%,

Structure (SMILES),"activity change, negative = cytotoxicity",Potency
COc1cc2nc(N(C)CCCNC(=O)C3CCCO3)nc(N)c2cc1OC (stereo not given),,21.1 µM (active)
CC(CSC(=O)c1ccccc1)C(=O)N1C[C@@H](Sc2ccccc2)C[C@H]1C(=O)O (stereo not given in full),-1.81% [at 19 µM],
CCCCCCCC#N,1.43%,
CNC(=O)CN(CCN(CCN(CC(=O)[O-])CC(=O)NC)CC(=O)[O-])CC(=O)[O-].O.[Gd+3],0.841% [at 42.5 µM],
C=C(C)C(=O)OCC,9.85%,
CCCCC/C=C\C/C=C\CCCCCCCC(=O)NC(C)c1ccccc1 (stereo not given),,26.6 µM (active)
C=CCOc1ccccc1OCC(O)CNC(C)C (stereo not given),1.71% [at 42.5 µM],
NC(=O)C(c1ccccc1)(c1ccccc1)[C@@H]1CCN(CCc2ccc3c(c2)CCO3)C1,-1.52% [at 42.5 µM],
ClCCOCCOCCCl,8.75%,
CN1C[C@H]2c3ccccc3Oc3ccc(Cl)cc3[C@@H]2C1,-12.4% [at 42.5 µM],
CC(C)(C)OCC1CO1 (stereo not given),0.407%,
O=C(NCC1CN(c2ccc(N3CCOCC3=O)cc2)C(=O)O1)c1ccc(Cl)s1 (stereo not given),-0.521% [at 42.5 µM],
O=C(O)CNCC(=O)O,0.398% [at 8.39 µM],
OCCNCc1ccccc1,1.33%,
COc1cc(Cl)ccc1Oc1ccc(Cl)cc1Cl,3.31%,
COc1cc(Cl)c(OC)cc1N,-3.02%,
CC[N+]1(CC)CCC(=C(c2ccccc2)c2ccccc2)C1C (stereo not given),4.96% [at 42.5 µM],
COc1ccc2cccc(CCNC(C)=O)c2c1,6.1% [at 42.5 µM],
Nc1cccc([N+](=O)[O-])c1,-1.54%,
CCN(CC)CCOC(=O)C(Cc1cccc2ccccc12)CC1CCCO1 (stereo not given),-0.841% [at 42.5 µM],
